In test [1] the test system is PRMT1 (protein arginine N-methyltransferase 1). The test is described as follows: small molecules binding arginine methyltransferase PRMT1 – biochemical, small-molecule microarray, 635 nm fluorescence, primary screen (AID 1088).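 Note: binding of Prmt1 protein to compounds spotted on small-molecule microarray slides.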 Particulars: higher = more signal.
The nature of test [2]: growth effects on S. cerevisiae YJM789 – YJM789 clinical isolate, OD600, 24 h, basal, primary screen (AID 1089).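 Note: growth of clinical yeast isolate S. cerevisiae YJM 789 seeded 1000 cells per well; test concentration not given here.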 Particulars: higher = more signal, called active from +8 up or from −8 down.
Test [3] is described as follows: S. pombe growth modifiers, basal conditions – strain 972, OD600, 24 h, no modulator, primary screen (AID 1090).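 Note: basal condition with compound alone and no growth modifier present; test concentration not given here.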 Particulars: S. pombe 972 growth, higher = more signal, called active from +8 up or from −8 down.
Test [4] can be described thus: budding yeast growth modifiers under rapamycin – strain BY4716, OD600, 96 h, primary screen (AID 1091). Note: test concentration not given here. Particulars: S. cerevisiae BY4716 + rapamycin, higher = more signal, called active from +8 up or from −8 down.
Test [5] concerns the target Torsin-1A-interacting protein 2 (Homo sapiens) (UniProt Q8NFQ8). The test is described as follows: small molecules binding lysate-expressed LULL1 – cell lysate, human LULL1 lysate, 635/667 nm fluorescence, primary screen (AID 1092).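 Note: probe is lysate of COS7 cells overexpressing human LULL1; score merges per-feature 667 nm fluorescence with signal-to-noise.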 Particulars: small-molecule microarray, hLULL1 lysate binding, 635 nm fluorescence; higher = more signal.
Test [6] can be described thus: optical density change of DRC41 E. coli – strain DRC41, OD650, 24 h, E. coli filamentation project, primary screen (AID 1093).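 Note: MC1000 strain lacking acrAB efflux and sulA so SOS filamentation is blocked; test concentration not given here.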 Particulars: E. coli DRC41 growth, higher = more signal, called active from +8 up or from −8 down.
Test [7] in a line: probe aLefty2 binding to arrayed compounds – biochemical, biotinylated probe, 635/667 nm fluorescence, primary screen (AID 1094).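 Note: score merges spot fluorescence near 667 nm with spot signal-to-noise ratio.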 Particulars: small-molecule microarray, higher = more signal.
Test [8] relates to Noggin (protein binding on small-molecule microarray). The experiment in a line: small molecules binding Noggin protein – biochemical, 635/667 nm fluorescence, primary screen (AID 1095).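 Note: score merges 667 nm feature fluorescence with signal to noise over triplicate slides.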 Particulars: 635 nm fluorescence, higher = more signal.
For test [9], the target named is Neurogenic locus notch homolog protein 3 (Homo sapiens) (UniProt Q9UM47). The experiment in a line: small molecules binding NOTCH3 protein – biochemical, 635/667 nm fluorescence, primary screen (AID 1096). Particulars: small-molecule microarray, 635 nm fluorescence, higher = more signal.
Chain of Neurogenic locus notch homolog protein 3 (Homo sapiens) (Q9UM47 whole entry, looked up): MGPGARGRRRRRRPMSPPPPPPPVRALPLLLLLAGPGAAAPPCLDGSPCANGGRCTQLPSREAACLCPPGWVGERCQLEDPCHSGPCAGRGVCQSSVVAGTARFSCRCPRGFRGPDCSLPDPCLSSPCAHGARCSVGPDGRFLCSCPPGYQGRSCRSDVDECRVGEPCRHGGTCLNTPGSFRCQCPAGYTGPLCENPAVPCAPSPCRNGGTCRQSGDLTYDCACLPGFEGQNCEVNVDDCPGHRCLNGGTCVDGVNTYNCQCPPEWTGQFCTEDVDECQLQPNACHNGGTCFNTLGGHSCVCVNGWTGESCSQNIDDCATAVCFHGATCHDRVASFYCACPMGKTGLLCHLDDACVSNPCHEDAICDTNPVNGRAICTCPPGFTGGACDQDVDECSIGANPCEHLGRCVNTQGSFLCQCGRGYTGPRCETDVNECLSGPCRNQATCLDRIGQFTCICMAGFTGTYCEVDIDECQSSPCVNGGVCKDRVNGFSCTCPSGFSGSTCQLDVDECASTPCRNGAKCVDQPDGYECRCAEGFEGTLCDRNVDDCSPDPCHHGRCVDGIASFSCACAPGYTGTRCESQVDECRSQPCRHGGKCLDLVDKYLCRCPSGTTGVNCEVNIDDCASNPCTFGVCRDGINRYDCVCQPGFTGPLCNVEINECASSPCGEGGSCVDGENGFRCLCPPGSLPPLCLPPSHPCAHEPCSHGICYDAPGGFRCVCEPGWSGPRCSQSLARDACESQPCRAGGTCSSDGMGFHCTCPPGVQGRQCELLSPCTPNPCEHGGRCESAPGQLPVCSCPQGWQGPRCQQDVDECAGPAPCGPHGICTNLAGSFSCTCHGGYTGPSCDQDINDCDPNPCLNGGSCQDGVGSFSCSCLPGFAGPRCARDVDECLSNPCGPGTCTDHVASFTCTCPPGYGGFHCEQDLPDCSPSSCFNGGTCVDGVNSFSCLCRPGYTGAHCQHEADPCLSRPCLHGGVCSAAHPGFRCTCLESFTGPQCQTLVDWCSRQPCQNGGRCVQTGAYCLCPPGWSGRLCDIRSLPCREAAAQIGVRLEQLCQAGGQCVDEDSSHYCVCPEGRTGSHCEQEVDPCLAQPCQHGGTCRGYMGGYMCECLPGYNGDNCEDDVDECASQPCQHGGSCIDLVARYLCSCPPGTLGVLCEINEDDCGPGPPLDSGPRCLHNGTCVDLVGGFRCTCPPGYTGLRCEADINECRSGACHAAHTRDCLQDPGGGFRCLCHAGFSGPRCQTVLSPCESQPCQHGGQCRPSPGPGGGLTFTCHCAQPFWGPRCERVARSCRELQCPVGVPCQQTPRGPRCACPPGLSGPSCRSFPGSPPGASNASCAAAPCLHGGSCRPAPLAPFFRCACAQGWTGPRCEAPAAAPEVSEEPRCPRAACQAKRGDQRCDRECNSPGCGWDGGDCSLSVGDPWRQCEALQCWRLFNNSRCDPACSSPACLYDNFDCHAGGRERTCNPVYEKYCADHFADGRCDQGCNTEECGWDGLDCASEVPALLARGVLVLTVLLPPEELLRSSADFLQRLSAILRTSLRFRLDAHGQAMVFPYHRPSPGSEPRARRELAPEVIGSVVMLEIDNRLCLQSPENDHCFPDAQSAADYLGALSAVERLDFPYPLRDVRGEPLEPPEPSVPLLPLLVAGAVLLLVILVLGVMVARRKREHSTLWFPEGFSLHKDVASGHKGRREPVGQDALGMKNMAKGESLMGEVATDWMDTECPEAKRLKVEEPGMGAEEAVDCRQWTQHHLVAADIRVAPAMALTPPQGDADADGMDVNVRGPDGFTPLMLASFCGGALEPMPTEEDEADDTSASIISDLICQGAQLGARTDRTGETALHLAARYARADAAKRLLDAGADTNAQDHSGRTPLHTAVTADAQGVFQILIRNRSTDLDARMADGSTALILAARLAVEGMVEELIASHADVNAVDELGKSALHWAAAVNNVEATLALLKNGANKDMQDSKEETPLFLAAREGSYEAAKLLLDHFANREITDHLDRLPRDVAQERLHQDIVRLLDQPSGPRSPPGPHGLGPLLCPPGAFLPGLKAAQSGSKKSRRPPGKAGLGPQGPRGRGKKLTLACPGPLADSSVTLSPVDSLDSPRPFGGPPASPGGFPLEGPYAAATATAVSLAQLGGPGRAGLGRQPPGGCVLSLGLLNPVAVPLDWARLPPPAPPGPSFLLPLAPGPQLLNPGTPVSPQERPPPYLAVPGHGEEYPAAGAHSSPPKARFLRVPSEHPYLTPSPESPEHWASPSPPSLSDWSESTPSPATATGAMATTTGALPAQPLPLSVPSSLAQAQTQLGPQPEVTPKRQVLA
Test [10] can be described thus: probe aEGFR binding to arrayed compounds – biochemical, biotinylated probe, 635/667 nm fluorescence, primary screen (AID 1097).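 Note: probe is a biotinylated anti-EGFR antibody binding compounds printed on slides; score combines fluorescence near 667 nm and signal to noise of each spot.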 Particulars: small-molecule microarray, higher = more signal.

The source made the active and inactive calls.

Chain of Torsin-1A-interacting protein 2 (Homo sapiens) (Q8NFQ8 whole entry, looked up): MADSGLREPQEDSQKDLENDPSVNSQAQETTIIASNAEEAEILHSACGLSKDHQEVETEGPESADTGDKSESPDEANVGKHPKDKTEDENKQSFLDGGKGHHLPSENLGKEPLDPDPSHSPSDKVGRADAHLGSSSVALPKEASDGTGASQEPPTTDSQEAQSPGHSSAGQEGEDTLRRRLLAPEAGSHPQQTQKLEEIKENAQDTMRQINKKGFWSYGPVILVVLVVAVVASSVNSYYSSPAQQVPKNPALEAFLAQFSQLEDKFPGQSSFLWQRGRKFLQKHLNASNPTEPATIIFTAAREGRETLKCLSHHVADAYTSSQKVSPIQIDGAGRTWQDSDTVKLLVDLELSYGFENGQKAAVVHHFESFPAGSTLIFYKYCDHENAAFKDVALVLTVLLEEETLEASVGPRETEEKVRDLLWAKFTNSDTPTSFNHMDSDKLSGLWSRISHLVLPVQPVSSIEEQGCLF

`C=CCC(OC(C)=O)[C@@H]1[C@@H](N(Cc2ccc(-c3cccc(C(F)(F)F)c3)o2)C(=O)Cc2ccc(F)cc2)c2cc(OCCCO)ccc2N1C(=O)Cc1ccc(OC)cc1` (stereo not given in full): the composite z-score in [1] was -2.39; in test [5], -2.02; in test [7] it was 0.454; in [8], -0.137; in [9], -1.08; in test [10], -0.195. The z-score was -0.973 (inactive) in test [2], 0.0138 (inactive) in test [3], -0.982 (inactive) in [4] and -0.0261 (inactive) in test [6].

Regarding `[N-]=[N+]=NCc1ccccc1C[C@]1(C(=O)O)N=C(c2ccc(OCCCO)cc2)O[C@H]1c1ccccc1N=[N+]=[N-]`, the composite z-score is 1.56 in [1]; 3.21 in test [5]; -0.128 in test [7]; 0.435 in [8]; 1.14 in test [9]; 0.012 in test [10]. Besides, the z-score in test [2] was 0.869 (inactive); in test [3] it was -0.742 (inactive); in [4], 0.924 (inactive); in test [6] it was 0.644 (inactive).

For the compound `CC(C)N1C(=O)c2ccccc2[C@](C)(C(=O)NCc2ccccc2)[C@@H]1c1ccc(CO)cc1`, the composite z-score in test [1] was 0.0055; in test [5], 1.91; in [7], 0.0322; in [8], -0.969; in [9], -0.394; in test [10], -0.244. Moreover, the z-score is -0.261 (inactive) in [2], -1.16 (inactive) in test [3], -0.625 (inactive) in test [4] and -0.587 (inactive) in [6].

Take `COc1cc2c(cc1OC)CN(C(=O)[C@H]1[C@@H]3C(=O)O[C@@H](c4ccccc4)[C@@H](c4ccccc4)N3[C@@H](c3ccc(O)cc3)[C@]13C(=O)Nc1ccc(C#CCNC(N)=O)cc13)CC2`: the composite z-score in [1] was 1.01; in test [5] it was 0.458; in test [7], 0.0386; in [8], 0.622; in test [9], 0.46; in test [10], -0.02. For the same compound, the z-score in test [2] is 0.485 (inactive); in test [3], -0.363 (inactive); in [4], 0.518 (inactive); in test [6], 0.395 (inactive).

On to `COc1ccc(C(=O)Nc2ccc(CN3C(=O)[C@@]4(O[C@@H](CCO)[C@H]([Si](C)(C)c5ccc(OC)cc5)[C@H]4C)c4ccccc43)cc2)cc1`, for which the composite z-score is 1.54 in [1]; 1.4 in test [5]; 0.0217 in test [7]; 1.49 in test [8]; 1.08 in test [9]; -0.0774 in [10]. Besides, the z-score in [2] was -0.81 (inactive); in test [3], -7.92 (inactive); in test [4], 0.495 (inactive); in test [6] it was 0.0243 (inactive).

On to `COCCOC(=O)N1C(=O)[C@@]2(c3cc(C#CCCO)ccc31)[C@H](C(=O)N1CCc3cc(OC)c(OC)cc3C1)[C@H]1C(=O)O[C@H](c3ccccc3)[C@H](c3ccccc3)N1[C@@H]2c1ccc(O)cc1`, for which the composite z-score in [1] was 1.54; in test [5], 2.55; in test [7], 0.0262; in test [8], 1.07; in [9], 1.08; in test [10], -0.0191. The z-score was 1.42 (inactive) in [2], 0.0725 (inactive) in test [3], 1.8 (inactive) in test [4] and 0.199 (inactive) in [6].

As for `C=CCC(OC(C)=O)[C@@H]1[C@@H](N(Cc2ccc(-c3cccc(C(F)(F)F)c3)o2)C(=O)c2ccc(-c3ccccc3)cc2)c2cc(OCCCO)ccc2N1C(=O)c1ccc(-c2ccccc2)cc1` (stereo not given in full), the composite z-score in test [1] is -0.432; in test [5], 1.03; in [7], 0.0869; in test [8] it was -0.29; in test [9], -0.147; in test [10] it was -0.15. For the same compound, the z-score is 0.308 (inactive) in test [2], -0.0943 (inactive) in test [3], 0.8 (inactive) in test [4] and -0.801 (inactive) in test [6].

Take `C=CCOC(=O)[C@H]1[C@@H]2C(=O)O[C@@H](c3ccccc3)[C@@H](c3ccccc3)N2[C@@H](c2ccc(OCCOC(=O)[C@H]3C[C@H]4C(=O)N5CCC[C@H]5C(=O)N4[C@H]3c3ccc(O)cc3)cc2)[C@]12C(=O)Nc1ccc(I)cc12`: the composite z-score in [1] came to 1.53; in test [5], 3.64; in [7], 1.46; in [8], 2; in test [9] it was 1.05; in test [10] it was 0.993. Besides, the z-score in test [2] is -0.324 (inactive); in test [3] it was -1.65 (inactive); in [4] it was 0.0891 (inactive); in test [6] it was 1.07 (inactive).

As for `O=C(NCc1ccccc1)[C@@]1(CCS(=O)(=O)c2ccccc2)N=C(c2ccc(OCCCO)cc2)O[C@H]1c1ccccc1`, the composite z-score is 1.56 in test [1]; 3.56 in test [5]; 0.215 in test [7]; 0.878 in test [8]; 1.06 in test [9]; 0.116 in test [10]. In addition, the z-score in test [2] is 1.72 (inactive); in test [3], -0.129 (inactive); in test [4], 34.4 (active); in test [6], 0.988 (inactive).

For `COc1cc2c(cc1OC)CN(C(=O)[C@H]1[C@@H]3C(=O)O[C@@H](c4ccccc4)[C@@H](c4ccccc4)N3[C@@H](c3ccc(O)cc3)[C@]13C(=O)Nc1ccc(C#CC4=CCCCC4)cc13)CC2`, the composite z-score in test [1] came out at 1.51; in test [5], 2.83; in test [7], 0.0857; in [8] it was 1.12; in test [9] it was 0.913; in test [10], 0.143. Also, the z-score in test [2] was 0.203 (inactive); in [3], -2.16 (inactive); in [4], 0.563 (inactive); in [6], 1.64 (inactive).

For the compound `O=C1C2C=CC(C(O)c3ccc(F)cc3)N(Nc3ccccc3F)C2C(=O)N1c1ccccc1` (stereo not given), the composite z-score in test [1] is 0.778; in test [5], 3.48; in test [7], 0.0224; in test [8], -0.503; in [9], 1.13; in test [10], -0.0549. Also, the z-score in test [2] is 0.105 (inactive); in test [3], -0.268 (inactive); in [4], 0.0787 (inactive); in test [6], -0.42 (inactive).

In the case of `C=C[C@H](COC(C)=O)N(C(=O)OC(C)(C)C)S(=O)(=O)c1ccc(Br)cc1`, the composite z-score in test [1] came out at 0.616; in [5], 0.597; in test [7] it was 0.518; in test [8], 1.09; in [9], 0.0585; in test [10], 0.545. Besides, the z-score in [2] was 0.0834 (inactive); in [3], -1.25 (inactive); in test [4] it was 0.239 (inactive); in [6], 1.47 (inactive).

For the compound `CCN(CC)c1ccc(N2CC=CC34O[C@@H]5/C=C\CCC(C)OC(=O)C5[C@H]3C(=O)N(C(CO)C(C)C)[C@@H]4C2=O)cc1` (stereo not given in full), the composite z-score is 0.746 in test [1]; 3.28 in [5]; -0.17 in [7]; -0.995 in [8]; -0.0778 in [9]; -0.13 in test [10]. Besides, the z-score in [2] was -1.28 (inactive); in [3], -0.892 (inactive); in test [4] it was -0.924 (inactive); in test [6], 0.41 (inactive).

`Cc1ccc(S[C@]2(C(=O)NC3CC3)CC(=O)N(C3Cc4ccccc4C3)[C@@H]2c2ccc(CO)cc2)cc1`: the composite z-score in [1] is 1.38; in test [5], 3.08; in [7], -0.0533; in test [8] it was -0.878; in [9], 0.19; in test [10], -0.221. Further, the z-score in [2] was -2.31 (inactive); in test [3] it was -0.945 (inactive); in [4] it was -1.13 (inactive); in test [6], 2.12 (inactive).

The values above are taken from PubChem BioAssay.
